This note sets out measurements from PubChem BioAssay.

The nature of experiment [1]: antimalarial activity against Dd2 strain (AID 2302;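 active means growth inhibition above 50% at the single 2 µM test dose, taken to imply half-maximal potency below 2 µM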;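 further: 0% = DMSO untreated growth and 100% = chloroquine plus artemisinin killed control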). To be noted: P. falciparum Dd2 in RBCs, LDH growth readout, 72 h; at 2 µM; hits give high values.
Experiment [2] can be described thus: HepG2 cytotoxicity, primary screen, cytotoxicity control for P. falciparum antimalarial project, cell-based, ATP luminescence (AID 2303;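 active means inhibition above 50%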;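 further: 0% = DMSO wells and 100% = digitonin-killed cells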). The settings on record: HepG2 viability, 24-48 h, at 10 µM, hits give high values.
Experiment [3] has as its target L-lactate dehydrogenase (Plasmodium falciparum (isolate CDC / Honduras)) (UniProt Q27743). The experiment in a line: PfLDH activity inhibition – cell lysate, 3D7 strain, counter-screen for P. falciparum growth inhibition project (AID 2304).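 Further: 0% = vehicle and 100% = reference inhibitor.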 The settings on record: P. falciparum 3D7 crude extract, LDH APAD/NBT absorbance; at 2 µM; hits give high values. In general terms: The purpose of a counterscreen is to sort out artefacts and off-target activity.

The nature of experiment [4]: inhibition of 3D7 malaria parasite growth – strain 3D7 (AID 2306).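 Further: 0% = DMSO wells and 100% = chloroquine plus artemisinin control wells.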 The settings on record: P. falciparum 3D7 erythrocytic growth, LDH absorbance, 72 h; at 2 µM; hits give high values.
Experiment [5] deals with Calcium-dependent protein kinase 1 (Plasmodium falciparum (isolate 3D7)) (UniProt P62344). Nature of the experiment: PfCDPK1 kinase inhibitors, biochemical, TCAMS library (AID 1159585; cut-off not given, nearly all actives have IC50 up to about 0.98 µM;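 further: inhibitors leave more ATP so luminescence rises with inhibition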). To be noted: recombinant PfCDPK1, Kinase-Glo ATP depletion luminescence. Background: In Kinase-Glo more light means more ATP remaining.
For experiment [6], the target named is Plasmodium falciparum protein kinase 6 (PK6, PF3D7_1337100) (UniProt Q8IDW1). The experiment in a line: PfPK6 kinase inhibitors, biochemical, TCAMS library (AID 1159586). To be noted: recombinant PfPK6, Kinase-Glo ATP depletion luminescence.
For experiment [7], the target named is Protein kinase 7 (PK7), Plasmodium falciparum 3D7 (PF3D7_0213400) (UniProt Q7YTF7). Nature of the experiment: inhibition of Plasmodium PK7 catalytic activity – biochemical, TCAMS antimalarial set, Kinase-Glo luminescence (AID 1159587). To be noted: recombinant PfPK7, Kinase-Glo ATP depletion luminescence.
The target of experiment [8] is Calcium-dependent protein kinase 4 (Plasmodium falciparum (isolate 3D7)) (UniProt Q8IBS5). Nature of the experiment: PfCDPK4 kinase inhibitors, biochemical, TCAMS library (AID 1159588; cut-off not given, nearly all actives have IC50 up to about 0.91 µM). To be noted: recombinant PfCDPK4, Kinase-Glo ATP depletion luminescence.

Unmarked numbers belong to inactive results. For some of these results: Potency and affinity values are given separately. Activity calls are given as the source filed them. Unless noted, how the calls were made is not given here.

Sequence of Protein kinase 7 (PK7), Plasmodium falciparum 3D7 (PF3D7_0213400) (Q7YTF7 1-343): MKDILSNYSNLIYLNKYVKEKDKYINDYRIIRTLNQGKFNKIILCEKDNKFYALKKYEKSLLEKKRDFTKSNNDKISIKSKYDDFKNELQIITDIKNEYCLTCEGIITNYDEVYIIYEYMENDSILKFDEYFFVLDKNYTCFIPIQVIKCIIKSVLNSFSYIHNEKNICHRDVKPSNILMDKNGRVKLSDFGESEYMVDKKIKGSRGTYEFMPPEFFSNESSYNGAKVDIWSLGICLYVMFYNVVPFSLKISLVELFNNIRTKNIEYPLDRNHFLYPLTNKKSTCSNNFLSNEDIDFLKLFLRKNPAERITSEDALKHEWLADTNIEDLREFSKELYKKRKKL
Sequence of Plasmodium falciparum protein kinase 6 (PK6, PF3D7_1337100) (Q8IDW1 1-305): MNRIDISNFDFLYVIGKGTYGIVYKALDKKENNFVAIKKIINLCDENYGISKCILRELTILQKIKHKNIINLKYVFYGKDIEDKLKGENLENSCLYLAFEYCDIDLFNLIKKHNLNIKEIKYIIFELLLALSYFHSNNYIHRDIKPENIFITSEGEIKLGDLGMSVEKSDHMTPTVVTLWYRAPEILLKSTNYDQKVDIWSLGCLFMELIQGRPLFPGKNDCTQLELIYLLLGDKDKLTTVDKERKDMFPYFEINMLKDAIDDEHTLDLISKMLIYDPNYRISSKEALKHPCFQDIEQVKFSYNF
Sequence of Calcium-dependent protein kinase 4 (Plasmodium falciparum (isolate 3D7)) (Q8IBS5 whole entry, looked up): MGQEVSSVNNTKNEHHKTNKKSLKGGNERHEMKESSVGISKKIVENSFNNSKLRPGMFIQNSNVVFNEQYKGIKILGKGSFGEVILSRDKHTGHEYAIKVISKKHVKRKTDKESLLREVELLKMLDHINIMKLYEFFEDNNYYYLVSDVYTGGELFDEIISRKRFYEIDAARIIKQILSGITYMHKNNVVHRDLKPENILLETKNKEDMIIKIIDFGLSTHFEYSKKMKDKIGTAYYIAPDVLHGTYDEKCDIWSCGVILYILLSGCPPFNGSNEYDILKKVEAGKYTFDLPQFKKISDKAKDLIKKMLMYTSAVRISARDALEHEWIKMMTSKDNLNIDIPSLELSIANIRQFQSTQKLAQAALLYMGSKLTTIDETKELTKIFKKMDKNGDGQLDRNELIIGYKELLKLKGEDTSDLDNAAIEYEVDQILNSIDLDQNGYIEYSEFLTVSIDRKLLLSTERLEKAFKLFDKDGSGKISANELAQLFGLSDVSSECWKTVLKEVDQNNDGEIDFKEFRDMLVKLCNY
Sequence of Calcium-dependent protein kinase 1 (Plasmodium falciparum (isolate 3D7)) (P62344 whole entry, looked up): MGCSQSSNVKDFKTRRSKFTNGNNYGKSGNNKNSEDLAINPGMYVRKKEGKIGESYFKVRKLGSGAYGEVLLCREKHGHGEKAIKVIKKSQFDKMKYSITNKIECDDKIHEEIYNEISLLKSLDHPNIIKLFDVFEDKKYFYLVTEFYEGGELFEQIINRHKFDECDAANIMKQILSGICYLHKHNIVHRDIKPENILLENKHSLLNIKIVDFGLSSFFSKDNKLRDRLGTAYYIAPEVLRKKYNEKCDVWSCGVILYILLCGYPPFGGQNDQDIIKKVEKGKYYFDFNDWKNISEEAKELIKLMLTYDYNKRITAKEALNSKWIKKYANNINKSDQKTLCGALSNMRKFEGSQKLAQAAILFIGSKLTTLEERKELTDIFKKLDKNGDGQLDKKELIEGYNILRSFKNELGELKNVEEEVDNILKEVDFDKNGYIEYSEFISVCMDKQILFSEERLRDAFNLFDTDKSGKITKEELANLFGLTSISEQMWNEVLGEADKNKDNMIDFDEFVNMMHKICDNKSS
Sequence of L-lactate dehydrogenase (Plasmodium falciparum (isolate CDC / Honduras)) (Q27743 whole entry, looked up): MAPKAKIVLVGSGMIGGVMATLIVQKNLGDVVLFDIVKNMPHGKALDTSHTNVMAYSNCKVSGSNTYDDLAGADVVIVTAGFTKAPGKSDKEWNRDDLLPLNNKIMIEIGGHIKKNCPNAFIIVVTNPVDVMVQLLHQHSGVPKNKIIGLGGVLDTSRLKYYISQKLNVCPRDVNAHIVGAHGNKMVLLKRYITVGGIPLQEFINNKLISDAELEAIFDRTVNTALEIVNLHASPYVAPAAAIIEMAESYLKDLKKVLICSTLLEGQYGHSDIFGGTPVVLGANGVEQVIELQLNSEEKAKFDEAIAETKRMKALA

What is called inhibition is the change of the read-out against control, counted positive when it falls. `CCOc1ccc2c(c1)OC(c1ccccc1)(C(F)(F)F)NC2=O` (stereo not given): the growth inhibition in experiment [1] was 98% (active); in experiment [4], 100% (active). Moreover, the inhibition is -7% in experiment [2] and -2% in experiment [3]. For the same compound, the outcome in experiment [5], in experiment [6], in experiment [7] and in experiment [8] was inactive.
Turning to `CCCC(=O)NC(c1cccs1)c1cc(Cl)c2cccnc2c1O` (stereo not given), the values for the growth inhibition in experiment [1] and in experiment [4] were 61% (active) and 87% (active), respectively. The inhibition in experiment [2] is 51% (active); in experiment [3], -4%. In addition, the outcome in experiment [5], in experiment [6], in experiment [7] and in experiment [8] was inactive.
As to `O=C(Nc1cc(C(F)(F)F)cc(C(F)(F)F)c1)NC(CCCN1CCC2(CC1)OCc1ccccc12)c1ccc(Cl)c(Cl)c1` (stereo not given), the growth inhibition in experiment [1] is 87% (active); in experiment [4], 94% (active). Further, the results for the inhibition in experiment [2] and in experiment [3] were 26% and 2%, respectively. Moreover, the outcome in experiment [5], in experiment [6], in experiment [7] and in experiment [8] was inactive.
`Cc1ccccc1CNc1nccc(NCCC(=O)Nc2ccccc2)n1`: the growth inhibition in experiment [1] is 15%; in experiment [4], 90% (active). Moreover, the inhibition is 16% in experiment [2] and -3% in experiment [3]. The outcome in experiment [5], in experiment [6], in experiment [7] and in experiment [8] was inactive.
Turning to `O=C(Nc1ccc(-c2nc3ccccc3[nH]2)cc1)c1ccc(Cl)c([N+](=O)[O-])c1`, the growth inhibition in experiment [1] was 4%; in experiment [4] it was 99% (active). Further, the results for the inhibition in experiment [2] and in experiment [3] were 6% and 1%, respectively. The result in experiment [5], in experiment [6], in experiment [7] and in experiment [8] was inactive.
Turning to `NC(=Nc1nc(-c2ccccn2)cc2ccccc12)c1cccc(Cl)c1`, the results for the growth inhibition in experiment [1] and in experiment [4] were 99% (active) and 101% (active), respectively. The inhibition is 54% (active) in experiment [2] and 0% in experiment [3]. Besides, the outcome in experiment [5], in experiment [6], in experiment [7] and in experiment [8] was inactive.
For `CCCCc1ccc(-c2ccc3[nH]c(C)c(Br)c(=O)c3c2)cc1`, the growth inhibition in experiment [1] and in experiment [4] was 97% (active) each time. For the same compound, the inhibition was -10% in experiment [2] and -2% in experiment [3]. Besides, the outcome in experiment [5], in experiment [6], in experiment [7] and in experiment [8] was inactive.
As to `O=C(NCc1cccc(F)c1)Nc1ccc(-c2cccc(-c3nc4ccccc4[nH]3)c2)cc1`, the growth inhibition in experiment [1] is 2%; in experiment [4], 86% (active). Further, the inhibition in experiment [2] is 14%; in experiment [3] it was 0%. Also, the result in experiment [5], in experiment [6], in experiment [7] and in experiment [8] was inactive.
`Cc1cccc2[nH]c(-c3cccc(-c4cccc(NC(=O)c5cccnc5)c4)c3)nc12`: the results for the growth inhibition in experiment [1] and in experiment [4] were 56% (active) and 101% (active), respectively. Moreover, the inhibition is 28% in experiment [2] and -5% in experiment [3]. Also, the outcome in experiment [5], in experiment [6], in experiment [7] and in experiment [8] was inactive.
For `O=C(NCc1cccc(F)c1)Nc1cccc(-c2cccc(-c3nc4ccccc4[nH]3)c2)c1`, the growth inhibition was 27% in experiment [1] and 96% (active) in experiment [4]. Besides, the inhibition in experiment [2] was 28%; in experiment [3] it was -1%. Moreover, the result in experiment [5], in experiment [6], in experiment [7] and in experiment [8] was inactive.
Turning to `O=C(NC1CCC(N2CCN(c3cccc(C(F)(F)F)c3)CC2)CC1)c1cc2ccccc2[nH]1` (stereo not given), the values for the growth inhibition in experiment [1] and in experiment [4] were 22% and 99% (active), respectively. For the same compound, the values for the inhibition in experiment [2] and in experiment [3] were 23% and 0%, respectively. The result in experiment [5], in experiment [6], in experiment [7] and in experiment [8] was inactive.
With `Cc1cc(Nc2c(C(N)=O)cnc3cc(-c4ccoc4)ccc23)ccc1N1CCN(C)CC1`, the figures for the growth inhibition in experiment [1] and in experiment [4] were 100% (active) and 101% (active), respectively. Moreover, the inhibition in experiment [2] is 7%; in experiment [3], 1%. The outcome in experiment [5], in experiment [6], in experiment [7] and in experiment [8] was inactive.
With `COc1ccc2nccc([C@@H](O)CN3CCC(NCc4cc5cccc(O)c5c(=O)[nH]4)CC3)c2c1`, the figures for the growth inhibition in experiment [1] and in experiment [4] were 66% (active) and 99% (active), respectively. Further, the inhibition in experiment [2] was 8%; in experiment [3], 3%. For the same compound, the result in experiment [5], in experiment [6], in experiment [7] and in experiment [8] was inactive.
With `CN(C)CCOc1ccc(NC(=O)NC(C)(C)c2nc(-c3ccc(Cl)c(O)c3)c(-c3ccncc3)[nH]2)cc1`, the growth inhibition in experiment [1] and in experiment [4] was 98% (active) each time. Besides, the results for the inhibition in experiment [2] and in experiment [3] were 22% and 5%, respectively. In addition, the result in experiment [5], in experiment [6], in experiment [7] and in experiment [8] was inactive.
As for `O=C(Nc1cccc(Cl)c1Cl)N1CCc2cc3nccc(N4CCN5CCC[C@H]5C4)c3cc21`, the values for the growth inhibition in experiment [1] and in experiment [4] were 100% (active) and 98% (active), respectively. In addition, the figures for the inhibition in experiment [2] and in experiment [3] were 9% and -1%, respectively. Also, the result in experiment [5], in experiment [6], in experiment [7] and in experiment [8] was inactive.
On to `Cc1ccccc1N1CCN(c2ncc(C(=O)NC3CC3)cc2Cl)CC1`, for which the growth inhibition is 96% (active) in experiment [1] and 91% (active) in experiment [4]. Further, the inhibition was 23% in experiment [2] and -2% in experiment [3]. Besides, the result in experiment [5], in experiment [6], in experiment [7] and in experiment [8] was inactive.
As to `Oc1ccc(Cc2ccccc2)cc1CNC1CCCCC1`, the growth inhibition in experiment [1] is 98% (active); in experiment [4], 96% (active). The inhibition was 30% in experiment [2] and -1% in experiment [3]. Also, the result in experiment [5], in experiment [6], in experiment [7] and in experiment [8] was inactive.
`O=C(Nc1cccc(-c2cccc(-c3nc4ccc(C(F)(F)F)cc4[nH]3)c2)c1)c1cccnc1Cl`: the growth inhibition in experiment [1] was 58% (active); in experiment [4], 95% (active). For the same compound, the inhibition was 56% (active) in experiment [2] and 1% in experiment [3]. Also, the outcome in experiment [5], in experiment [6], in experiment [7] and in experiment [8] was inactive.
Regarding `COc1ccc2nccc([C@@H](O)CN3CCC(NCc4cc5c(F)ccc(F)c5[nH]4)CC3)c2n1`, the growth inhibition in experiment [1] is 76% (active); in experiment [4], 101% (active). Besides, the results for the inhibition in experiment [2] and in experiment [3] were 22% and -6%, respectively. The result in experiment [5], in experiment [6], in experiment [7] and in experiment [8] was inactive.
As for `CC(C)c1cccc(OCC2CCN(c3ncc(C(=O)NC4CC4)cc3Cl)CC2)c1`, the growth inhibition in experiment [1] is 95% (active); in experiment [4], 94% (active). In addition, the inhibition was 9% in experiment [2] and -1% in experiment [3]. Further, the outcome in experiment [5], in experiment [6], in experiment [7] and in experiment [8] was inactive.
